# Results from PubChem BioAssay (NCI).
# Compounds without any hit were thinned out: in the full panel of roughly 83,000, 20% have a hit.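 Cell lines were cultured in 96-well plates, exposed to a single compound concentration, and assessed for percent growth 48 hours later.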 A number with no mark means an inactive call. Calls of active or inactive are those of the source. The calls were made as follows: active = growth percent below 10; inactive = the rest.
# Tested on: HL-60(TB) leukemia
# Experiment: NCI-60 one-dose screen, 48 h (100 = growth as untreated, 0 = no growth, -100 = all killed)
# Conditions: 10 µM unless noted
row,SMILES,growth
1,COc1ccc(-c2nc(N)n(C(=S)Nc3ccccc3)n2)cc1,96.4%
2,COc1cc(-c2ncn(/C=C\c3nnco3)n2)cc(C(F)(F)F)c1,11.2%
3,COc1cc(OC)cc(C(=O)C[n+]2cccc3cc[nH]c32)c1,99%
4,COc1cc2c3c(n(CCCCNCCCn4c5c(c6cc(OC)c(OC)cc6c4=O)C(=O)c4cc6c(cc4-5)OCO6)c(=O)c2cc1OC)-c1cc2c(cc1C3=O)OCO2,93.7%
5,COc1ccc(NC(=O)c2ccccc2-c2ccccc2)c(C(N)=O)c1,-17.9% (active)
6,O=C1NC(=O)c2c(CCCSc3nc4ccccc4c(=O)n3CCc3ccccc3)cccc21,111%
7,O=C(/C(=C/c1ccc([N+](=O)[O-])cc1)SCc1ccccc1)c1ccc(Cl)cc1,74.4%
8,CNCCCn1c2c(c3ccc([N+](=O)[O-])cc3c1=O)C(=O)c1cc(OC)cnc1-2,-32.3% (active)
9,CCCOC(=O)c1ccc2c(c1)[N+](=O)C(C(=O)c1ccccc1)=C(C(F)(F)F)[N+]2=O,-71.6% (active)
10,O=C(Nc1cccc(-n2cc(-c3ccncc3)c(-c3ccc(O)c(Cl)c3)n2)c1)Nc1ccc(Cl)c(C(F)(F)F)c1,-2.7% (active)
11,Nc1nc2ncc(CCNc3ccc(C(=O)O)cc3)nc2c(=O)[nH]1,58.2%
12,CN1CCN(Cc2ccc(NC(=O)c3[nH]ncc3Nc3ncnc4sc5c(c34)CCCC5)cc2)CC1,-67.4% (active)
13,COc1ccc(C2CC(c3ccc4ccccc4c3)=NN2c2nc(O)c(C3=c4cc(OC)ccc4=NC3=O)s2)cc1 (stereo not given),36.2%
14,O=C(c1c[nH]c2ccccc12)c1n[nH]c(=S)n1-c1ccc([N+](=O)[O-])cc1,61.4%
15,Cc1ccc(-c2ccc(/C=C(\C#N)c3nc(-c4ccco4)cs3)o2)cc1,101%
16,C=C(C)COc1ccc(C(C)(C)C)cc1,104%
17,COc1ccc(-c2nn(-c3cccc(NC(=O)Nc4cc(C(F)(F)F)cc(C(F)(F)F)c4)c3)cc2-c2ccncc2)cc1Cl,-25.4% (active)
18,O=c1cc(/C(=C2/C=CC=N2)c2ccc[nH]2)c2cc(Cl)ccc2o1,85.2%
19,COc1ccc(C(=O)c2cc(OC)c(OC)c(OC)c2OC)cc1O,25.2%
20,Cc1ccc(O)c(C(=O)c2ccccc2Cl)c1,112%

row,SMILES,growth
1,CCOC(=O)Nc1ccc2c(c1)C(=O)N(CC)c1ccccc1O2,-17% (active)
2,O=C1NC(=O)/C(=C/c2ccc(Cl)cc2Cl)N1,97%
3,CC(O)/C=C/C=C/C(O)CC/C=C/C(=O)NCC(C)(C)O (stereo not given),81.1%
4,O=C(COc1ccc(Cl)cc1)N1CCN(Cc2ccc3c(c2)OCO3)CC1,109%
5,CC(C)OP(=O)(OC(C)C)c1ncc(-c2ccc(C(F)(F)F)cc2)c(NC2CCCCCC2)n1,-43.9% [33.3 µM] (active)
6,COC(=O)c1cc(Cl)cc([N+](=O)[O-])c1O,18.8%
7,Clc1ccccc1-c1cnn2cc(-c3ccccc3)cnc12,96.2%
8,CC1CN(/N=C/c2ccc([N+](=O)[O-])o2)C(=N)O1 (stereo not given),99.8%
9,O=C1/C(=C/c2ccccc2)COc2ccc(O)cc21,33.9%
10,CSc1nc(Nc2cccc(NC(=O)/C(C#N)=C/c3c(Cl)cccc3Cl)c2)c(C#N)c(-c2cccc([N+](=O)[O-])c2)n1,58.3%
11,N#Cc1cnn(C(=O)c2nn(-c3ccc(Cl)cc3)cc2O)c1N,-50.1% (active)
12,CC(=O)CCS(=O)c1ccccc1 (stereo not given),97.4%
13,CN1C(=O)CNC(=O)[C@H](NC(=O)c2nc3ccccc3cc2O)CSSC[C@H]1C(=O)NCCc1nc2ccccc2cc1O,-36.8% (active)
14,COc1c(Br)cc(C(c2cc(Br)c(OC)c(Br)c2)c2ccccc2C(=O)O)cc1Br,91%
15,COc1ccc2nc3cc(Cl)ccc3c(NCCCNCCO)c2c1,-14.3% (active)
16,COc1cc(OC)cc(-c2ccc(-c3ccc(C(=N)N)s3)s2)c1,-71.9% (active)
17,CCCCCCCCCCCCNC(=O)[C@H]1CSC(c2cc3ccccc3s2)N1 (stereo not given in full),-33.3% (active)
18,COc1ccc(-c2cc(=O)oc3c4c(ccc23)OCN(Cc2ccc(F)cc2)C4)cc1,47.9%
19,O=c1n(Cc2ccc3ccccc3c2)ccn1Cc1ccc2ccccc2c1,103%
20,Cc1ccc(C)n1-c1ccccc1-n1c(C)ccc1C,82.2%
